Screens deposited in PubChem BioAssay by several laboratories.
Only some compounds are listed: those with a hit (about 2% of all), similar ones and a draw of the others.
697 NFkB inh: lowers PMA/ionomycin-induced NF-kB signal in 697 B cells | 697 B-cell NF-kB luciferase reporter, 16 h | inhibition, % at 4 µM | 330,000 tested, 0.33% active | AID 435022; in the data active means inhibition above about 35%
Jurkat NFkB inh: lowers PMA/ionomycin-induced NF-kB signal in Jurkat cells; PMA/ionomycin-induced NF-kB luciferase reporter, luminescence; inhibition, % at 4 µM; 330,000 tested, 0.53% active; in the data active means inhibition above about 50%
Beta cell apopt: blocks beta cell apoptosis. protection from apoptosis, % (concentration not given with the values). AID 435005. INS-1E cytokine-induced death, ATP luminescence, 48 h; percent of positive-control rescue, neutral wells zero. 300,000 tested, 0.8% active;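 active means Every replicate reaches about 75%, or at least half do and their mean reaches it too, limit read from the data; inconclusive means At least half of replicates reach the limit but their mean does not; inactive means Under half of replicates reach the limit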;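 further: higher means more ATP so stronger rescue from cytokine killing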
Calb FLC: C. albicans growth modulation with fluconazole; C. albicans CaCi-2 (fluconazole-resistant clinical isolate) + fluconazole, Alamar Blue growth, 48 h; growth inhibition, % (concentration not given with the values); 300,000 tested, 0.57% active; AID 1979;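 active means growth inhibition above about 58% in most replicates, limit read from the data, passing the limit was not always enough; inconclusive means exactly half the replicates above a set limit; inactive means most replicates below a set limit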;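 further: all wells also contain fluconazole at 8 µg/ml as a sub-toxic cotreatment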
Shn3 inh set2: reduces Shn3 3'UTR luciferase signal in osteoblasts | Clone20 osteoblast Shn3 3'UTR firefly luciferase, 24 h | 360,000 tested, 0.52% active | inhibition, % at 12.5 µM;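 active means mean inhibition of at least 75% with every replicate also reaching 75%; inconclusive means mean inhibition at least 75% but some replicate below; inactive means mean inhibition below 75%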
Jurkat NFkB conf: lowers PMA/ionomycin-induced NF-kB signal in Jurkat cells | shares compounds with Jurkat NFkB inh | Jurkat NF-kB luciferase, 16 h | inhibition, % at 4 µM | 2,700 tested, 27% active;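 active means inhibition reaching about 45% at 4 µM in either replicate, limit read from the data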
Numbers stand for hits; n = inactive; u = inconclusive; x = no result given.

SMILES	697 NFkB inh	Jurkat NFkB inh	Beta cell apopt	Calb FLC	Shn3 inh set2	Jurkat NFkB conf
CCC(C(=O)NCCc1c[nH]c2cc(OC)ccc12)c1ccccc1 (stereo unspecified)	n	n	n	n	n	x
CCc1ccc(NC(=O)c2noc3c2CCC3)cc1	n	n	n	n	n	x
OCCNc1nc(Nc2ccccc2Oc2ccccc2)nc(N2CCCC2)n1	n	n	n	n	n	x
FC(F)(F)c1cccc(Cn2c3[n+](c4ccc(C(F)(F)F)cc42)CCCCC3)c1	n	n	n	n	n	x
CN(C)CCNC(=O)c1cc2c(s1)-c1ccc(Cl)cc1SC2	n	62	n	n	n	n
COc1ccc(NC(=O)c2nc(S(=O)(=O)Cc3cccc(C)c3)ncc2Cl)c(OC)c1	n	54	n	n	97	n
CC(C)(C)c1ccc(/C=N/NC(=O)c2ccccn2)cc1	n	n	n	n	n	n
Cc1ccccc1S(=O)(=O)Cc1ccc(C(=O)N2CCN(c3cccc(C)c3C)CC2)o1	n	51	n	n	n	n
COc1ccccc1C(=O)NNC(=O)c1ccc(Br)o1	n	n	n	n	n	x
COc1ccc(C(=O)Nc2cc(-c3ccccc3)nn2-c2ccccc2F)cc1	n	n	n	x	n	x
CC(=O)N1c2ccc(S(=O)(=O)N3CCC(C(=O)NCc4ccc(N(C)C)cc4)CC3)cc2CC1C (stereo unspecified)	n	n	n	n	n	x
COc1ccc(/C=N/NC(=O)c2[nH]c3ccc(Br)cc3c2-c2ccccc2)cc1	n	84	n	n	n	61
CCOC(=O)c1cnc(SCc2ccc(C(C)(C)C)cc2)nc1N	n	n	n	n	n	x
Cc1ccccc1NC1=C/C(=N\S(=O)(=O)c2cccs2)c2ccccc2C1=O	n	51	98	n	98	84
COc1cc(NS(=O)(=O)c2ccc(OC)c(C)c2C)c(OC)cc1Cl	n	58.4	n	n	n	50.9
COc1ccc(C(=O)c2coc(-c3ccccc3C(=O)O)c2C(=O)O)cc1	n	n	n	n	n	x
Cc1cc(NC(=O)c2c(-c3c(F)cccc3Cl)noc2C)no1	n	n	n	n	n	x
O=C(CSc1ccccc1)Nc1nnc(-c2ccco2)o1	n	n	x	n	n	x
CC(=O)c1cc2c(cc1NC(=O)Cn1nc(-c3ccc(C)cc3)ccc1=O)OCO2	n	53.4	n	n	n	n
COc1ccc([C@H]2CC(=O)C=C(c3c(OC)cccc3OC)C2)cc1	n	57.3	n	x	n	50.8
COc1cc(SC)ccc1C(=O)Nc1ccc(C)cc1C	n	n	n	n	n	n
O=C(Cn1cnc2c(nnn2Cc2ccc(Cl)cc2)c1=O)NC1CCCC1	n	n	n	n	n	x
COc1cc2ccccc2cc1C(=O)N(CCN(C)C)c1nc2c(F)cc(F)cc2s1	n	n	n	n	n	x
CCN1CCN(Cc2ccc(NC(=O)c3cc(NC(=O)c4cc(C)on4)cc(OC)c3)cc2C(F)(F)F)CC1	n	n	n	n	n	x
O=C(COC(=O)c1nc(Cl)ccc1Cl)Nc1cccc(S(=O)(=O)N2CCOCC2)c1	x	x	x	x	n	x
SMILES	697 NFkB inh	Jurkat NFkB inh	Beta cell apopt	Calb FLC	Shn3 inh set2	Jurkat NFkB conf
Cc1ccc(C)c(Nc2cc(C(=O)NCc3cccnc3)c3ccccc3n2)c1	n	n	n	n	n	x
FC(F)(F)c1ccc(Cl)c(Nc2nnc(-c3ccncc3)s2)c1	x	x	x	x	n	x
CCN(CC(=O)Nc1ccccc1OC)CC(=O)Nc1c(Cl)ccc(C)c1Cl	n	n	n	n	n	x
Oc1[nH]c2ccccc2c1N=Nc1nc2ccccc2s1	n	n	n	n	n	n
COc1cc(/C=C(/C#N)c2nc3ccccc3[nH]2)ccc1OCC(=O)Nc1ccccc1C	n	53	n	x	n	n
O=C(NC(NNc1ccc([N+](=O)[O-])cc1)(C(F)(F)F)C(F)(F)F)c1ccccc1Cl	n	n	n	n	n	x
Nc1ccc2nc(NC(=O)C3CCCCC3)sc2c1	n	n	n	n	n	x
CN(C)c1cc[n+](CC(=O)Nc2ccc(Oc3ccccc3)cc2)cc1	n	85	91	n	n	n
CSc1ccc(/C=N/NC(=O)c2sccc2C)cc1	n	n	n	n	n	n
COc1cc(-c2noc(C)c2C#Cc2ccccn2)cc(OC)c1OC	n	60.0	n	n	n	n
CCN(CC)C(=O)Oc1ccc2oc(=O)cc(-c3cc4cccc(OC)c4o3)c2c1	n	n	n	n	n	x
O=C(NCCO)C(=O)Nc1cc2c3c(c1)CCC(=O)N3CCC2	n	n	n	n	n	x
COC(=O)c1ccccc1NC(=O)Cn1c(-c2nonc2N)nc2ccccc21	n	83	n	n	n	51
CCc1ccc(-c2cc(C(=O)N/N=C/c3c[nH]c4ccccc34)[nH]n2)cc1	n	60	n	n	n	n
COc1ccc(C(=O)N/N=C(\C)c2ccccn2)cc1OC	n	96	98	n	91	n
O=C(O)c1cc(NS(=O)(=O)c2ccc(N3CCCCC3)c([N+](=O)[O-])c2)cc(C(=O)O)c1	n	n	n	n	n	x
COc1cccc(C(=O)OCC(=O)NC23CC4CC(CC(C4)C2)C3)c1	n	n	n	x	n	x
O=C(NC(Nc1nc2ccc([N+](=O)[O-])cc2s1)(C(F)(F)F)C(F)(F)F)c1ccccc1Cl	n	77.9	109.2	n	89.7	69.5
O=C(Nc1nc2ccc(F)cc2s1)c1cccs1	n	n	n	n	n	n
COC(=O)C[C@@H]1C[C@@H]2c3cc(NC(=O)Cc4ccncc4)ccc3O[C@@H]2[C@@H](CO)O1	x	x	x	x	n	x
CCOc1ccc(-c2cn3ccccc3n2)cc1	n	n	n	n	n	n
C/C(CC(=O)Nc1cc(C)ccn1)=N\NC(=O)c1cccc(C)c1	n	n	n	n	n	x
C/C(=N/NC(=O)c1ccc(C(C)(C)C)cc1)c1ccccn1	n	100	111	n	n	n
C[C@H]1CN([C@@H](C)CO)C(=O)c2cc(-c3cccc(F)c3)cnc2O[C@H]1CN(C)C(=O)c1cnccn1	x	x	x	x	n	x
Brc1ccc2nc(-c3c[nH]c4ccccc34)cn2c1	n	n	n	n	n	n
SMILES	697 NFkB inh	Jurkat NFkB inh	Beta cell apopt	Calb FLC	Shn3 inh set2	Jurkat NFkB conf
O=C(CN1C(=O)CSc2ccc(S(=O)(=O)N3CCOCC3)cc21)NCc1ccc(F)cc1	n	n	n	n	n	x
O=C(NC1CCCC1)c1cccc2c1C(=O)c1ccc(Cl)cc1S2(=O)=O	n	n	n	x	n	x
O=C(Nc1nc2ccc(C(=O)N3CCCCC3)cc2s1)C1CCCCC1	n	60.2	n	n	n	n
Cc1cc(NC(=O)CN(C)CC(=O)Nc2ccc(F)c(F)c2F)no1	n	n	n	x	n	x
O=C(Nc1ccc2nc(C3CC3)n(Cc3ccc(F)cc3)c(=O)c2c1)c1ccco1	n	n	x	n	n	x
N/C(=N\OCc1ccc([N+](=O)[O-])cc1)c1ccccn1	n	59.9	n	n	x	64.8
Cc1ccc(/C=N/Nc2cccc3cccnc23)c(O)c1	n	n	n	n	n	n
C/C(=N\NC(=O)c1cc(-c2cccs2)nc2ccccc12)c1ccccn1	n	55	102	95	94	n
